Results from the supplement of paper PMC8975748.
Structures can show the parent of a compound that is named as a salt.

The compounds below were run on Saccharomyces cerevisiae BY4741 SeMeCo community (assay: z-score of subpopulation abundance vs DMSO median, subpopulation auxotrophic for HM; higher = larger share of this subpopulation than in DMSO controls). Settings: 10 µM; 24 h; SM minimal medium; subpopulation (auxotrophy): HM.
Protocol: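 Fluorescent four-plasmid SeMeCo (self-establishing metabolically cooperating S. cerevisiae BY4741 community; plasmids pH-mRuby2, pL-mWasabi, pU-eCFP, pM-TagRFP657) was grown 24 h in minimal SM medium with each Selleck FDA-approved drug at 10 µM in 384-well plates. Cells were fixed and imaged by high-content confocal microscopy. For each auxotrophic subpopulation (and the prototroph), a z-score gives the deviation from the DMSO vehicle-control population median.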

In order of rising “z-score of subpopulation abundance” value:
1. COc1cccc2c1C(=O)c1c(O)c3c(c(O)c1C2=O)C[C@@](O)(C(C)=O)C[C@@H]3O[C@H]1C[C@H](N)[C@H](O)[C@H](C)O1 [Daunorubicin HCl]  -3.07
2. C=CCCCCCCCCC(=O)[O-].C=CCCCCCCCCC(=O)[O-].[Zn+2] [Zinc Undecylenate]  -2.65
3. NC(=N\CCCCCC/N=C(N)/N=C(\N)Nc1ccc(Cl)cc1)/N=C(\N)Nc1ccc(Cl)cc1 [Chlorhexidine diacetate]  -1.35
4. Cn1c(=O)c2c(ncn2CC(O)CO)n(C)c1=O (stereo not given) [Dyphylline]  -0.97
5. NC(=O)N1c2ccccc2C=Cc2ccccc21 [Carbamazepine]  -0.61
6. c1ccc(C2CN3CCSC3=N2)cc1 (stereo not given) [Tetramisole HCl]  -0.54
7. O=C(O)Cc1ccccc1Nc1c(Cl)cccc1Cl [Diclofenac Diethylamine]  -0.49
8. NC1CCN(c2nc3c(cc2F)c(=O)c(C(=O)O)cn3-c2ccc(F)cc2F)C1 (stereo not given) [Tosufloxacin p-Toluenesulfonate Hydrate]  -0.46
9. Nc1ccc(S(=O)(=O)Nc2ccnn2-c2ccccc2)cc1 [Sulfaphenazole]  -0.42
10. NCC[C@H](O)C(=O)N[C@@H]1C[C@H](N)[C@@H](O[C@H]2O[C@H](CN)[C@@H](O)[C@H](O)[C@H]2O)[C@H](O)[C@H]1O[C@H]1O[C@H](CO)[C@@H](O)[C@H](N)[C@H]1O [Amikacin hydrate]  -0.36
11. C[C@@H](CN1CC(=O)NC(=O)C1)N1CC(=O)NC(=O)C1 [Dexrazoxane HCl (ICRF-187, ADR-529)]  -0.36
12. Cc1c(S(=O)(=O)O)oc2c1C(=O)C(=O)c1c-2ccc2c1CCCC2(C)C [Tanshinone IIA sulfonate (sodium)]  -0.31
13. CC(=O)[O-].[K+] [Potassium acetate]  -0.29
14. CC(=O)NC[C@H]1CN(c2ccc(N3CCOCC3)c(F)c2)C(=O)O1 [Linezolid]  -0.27
15. COc1ccnc(C[S+]([O-])c2nc3cc(OC(F)F)ccc3[nH]2)c1OC (stereo not given) [Pantoprazole]  -0.27
16. COC1C(O)CC(=O)OC(C)CC=CC=CC(OC2CCC(N(C)C)C(C)O2)C(C)CC(CC=O)C1OC1OC(C)C(OC2CC(C)(O)C(O)C(C)O2)C(N(C)C)C1O (stereo not given) [Spiramycin]  -0.27
17. CCc1nc(N)nc(N)c1-c1ccc(Cl)cc1 [Pyrimethamine]  -0.27
18. C=CC(C)(O)CCC=C(C)C (stereo not given) [Linalool]  -0.25
19. CCCNCC(O)COc1ccccc1C(=O)CCc1ccccc1 (stereo not given) [Propafenone HCl]  -0.15
20. N[C@@H]1CCCCN(c2c(F)cc3c(=O)c(C(=O)O)cn(C4CC4)c3c2Cl)C1 [Besifloxacin HCl]  -0.14
21. C[N+]1(C)[C@@H]2C[C@@H](OC(=O)C(O)(c3cccs3)c3cccs3)C[C@H]1[C@@H]1O[C@@H]12 [Tiotropium Bromide hydrate]  -0.06
22. CCN(CC)CCOC(=O)c1ccc(N)cc1Cl [Chloroprocaine HCl]  -0.02
23. Nc1ccc(/N=N/c2ccccc2)c(N)n1 [Phenazopyridine HCl]  0.02
24. CO[C@@]1(NC(=O)Cc2cccs2)C(=O)N2C(C(=O)O)=C(COC(N)=O)CS[C@@H]21 [Cefoxitin sodium]  0.04
25. CN(C)CCCN1c2ccccc2CCc2ccc(Cl)cc21 [Clomipramine HCl]  0.1
26. CCOC(=O)c1c(CSc2ccccc2)n(C)c2cc(Br)c(O)c(CN(C)C)c12 [Arbidol HCl]  0.29
27. O=C1CCc2ccc(OCCCCN3CCN(c4cccc(Cl)c4Cl)CC3)cc2N1 [Aripiprazole]  0.47
28. CCc1nn(CCCN2CCN(c3cccc(Cl)c3)CC2)c(=O)n1CCOc1ccccc1 [Nefazodone hydrochloride]  0.55
29. CC(C(=O)O)c1cccc(C(=O)c2ccccc2)c1 (stereo not given) [Ketoprofen]  0.55
30. CN[C@@H]1[C@@H](O)[C@@H](O[C@@H]2[C@@H](O)[C@H](O[C@H]3OC(CN)=CC[C@H]3N)[C@@H](N)C[C@H]2N)OC[C@]1(C)O [Sisomicin sulfate]  0.61
31. CN(C)CCc1c[nH]c2ccc(Cn3cncn3)cc12 [Rizatriptan Benzoate]  0.65
32. CCCCCOc1ccc(-c2ccc(-c3ccc(C(=O)N[C@H]4C[C@@H](O)[C@@H](O)NC(=O)[C@@H]5[C@@H](O)[C@@H](C)CN5C(=O)[C@H]([C@@H](C)O)NC(=O)[C@H]([C@H](O)[C@@H](O)c5ccc(O)cc5)NC(=O)[C@@H]5C[C@@H](O)CN5C(=O)[C@H]([C@@H](C)O)NC4=O)cc3)cc2)cc1  0.97
33. COc1cc(NC(C)CCCN)c2ncccc2c1 (stereo not given) [Primaquine Diphosphate]  0.98
34. O=c1c(-c2ccc(O)cc2)coc2c([C@@H]3O[C@H](CO)[C@@H](O)[C@H](O)[C@H]3O)c(O)ccc12 [Puerarin]  1.09
35. Nc1c(CC(=O)O)cccc1C(=O)c1ccccc1 [Amfenac Sodium Monohydrate]  1.16
36. Clc1ccc(COC(Cn2ccnc2)c2ccc(Cl)cc2Cl)cc1 (stereo not given) [Econazole nitrate]  2.52
37. O=c1ccc2cc(O)c(O)cc2o1 [Esculetin]  3.75
38. C=C1CCN([C@H](C)[C@](O)(Cn2cncn2)c2ccc(F)cc2F)CC1 [Efinaconazole]  3.94
39. CO[C@H]1C[C@@H]2CC[C@@H](C)[C@@](O)(O2)C(=O)C(=O)N2CCCC[C@H]2C(=O)O[C@H]([C@H](C)C[C@@H]2CC[C@@H](O)[C@H](OC)C2)CC(=O)[C@H](C)/C=C(\C)[C@@H](O)[C@@H](OC)C(=O)[C@H](C)C[C@H](C)/C=C/C=C/C=C/1C [Rapamycin (Sirolimus)]  21.4
40. Oc1c(Br)cc(Br)c2cccnc12 [Broxyquinoline]  27.7
